Test results taken from the supplement of paper PMC11417369.
Whole data set: some 25,000 sequences, median “ln(normalized median fluorescence intensity)” near 9.3, cut for the highest 2% near 10. Shown is part of a subset that was picked to be rich in the highest values.

Each sequence was assayed on PF3D7_0420300 AP2 domain 1 (GST-tagged) (assay: gcPBM binding intensity (ln(normalized median fluorescence intensity)); higher = stronger DNA binding).
Procedure, shortened: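 Alexa488 anti-GST antibody, scanned at 488 nm, detected GST-tagged P. falciparum DNA-binding domains that had been expressed in E. coli and incubated for 1 h on an Agilent 4 × 180k array. The array carried primer-extended double-stranded 36-bp intergenic genomic probes and negative controls. Binding intensity is the highest Masliner-normalised natural-log median intensity across replicate spots of either orientation of each probe.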

Sequence	gcPBM binding intensity (ln)
ATTCATTCATATGTTACACACACACCGACACATAAA [CACACA_site5749]	10
CCCATTTTGACAAAAAGTACAAGTTCAGGTTTTATA [XGTACX_site1532]	9.22
ATACTAAATGAACACACACACATATATATATATAAT [CACACA_site4232]	10.1
AAAAAAAAAAAACACACACACACACCGAAATATATA [CACACA_site4261]	10.2
ATATATAACTTTTCTTAACACACAAAAAACAAAAAT [CACACA_site8748]	9.56
AAAAAATACAAACACACACACACACCCATATATATA [CACACA_site3560]	10.2
TGTGGGAATAACCACACACACACACCCATATATATA [CACACA_site5876]	10.1
ATAAATAAGATACGTACACACATATACAAAATATAC [CACACA_site3661]	9.95
TTTTGTTATATTCAATATTTATATATTATAAATATA [CACACA_negctrl_site1705]	9.11
AAAAAAAACAAACACACACACAAATATTTATATATT [CACACA_site436]	10.1
AACACGCGCGGACACACACACACACCCACATATATA [CACACA_site5252]	10.4
ATTTTTTTATAAAATTTTTTATATATTAAATATTAT [CACACA_negctrl_site135]	9.04
AAATATAAAAAATATACACACATATATAATATATAT [CACACA_site2963]	9.55
TTTTGTTTTTGTAGAGTGCATAAAGAAGATATGTAT	9.1
CACATATATACACATACACACACACCCATACACCCA [CACACA_site8505]	10.2
CACACCCACAGACACACACACACATATATAATATAT [CACACA_site594]	10.2
TATGTTAAAAAAAAAAAAAAGAAAAAAATAAAAGGA [CACACA_negctrl_site119]	9.44
TTTATTAATTTATAGTGTACATATTAATAATATATT [XGTACX_site7949]	9.09
ACTTGACACGGACACACACACATATATAAAAAAAAA [CACACA_site4576]	9.87
CAAACCCACGGACACACACACACAAAAATGATTAAA [CACACA_site5365]	9.93
AAAAAAAAAAAACATACACACAAATAAATACATACA [CACACA_site6073]	9.9
TAGACTCCCAGACACACACACACACCCATATAATAT [CACACA_site593]	10.2
CCACAGGATTGGTTCAAACACACATATTATATGACT [CACACA_site661]	9.39
AAAACAGACAAACACACACACACATATATATATATA [CACACA_site3393]	10

Sequence	gcPBM binding intensity (ln)
CATATACACCAACACACACACACACCCACAAAAAAA [CACACA_site496]	10.2
TATACATACATACATACACACACACCGATATATACA [CACACA_site8184]	10.2
CTCAATATTATTACTACACACAAATTAAAATTTTCC [CACACA_site4203]	9.45
AATAATATATTTAGGGGTACATAATAATATATTTTA [XGTACX_site8366]	9.27
TTACACATATATATAAATATATATAAATATATATAT [CACACA_negctrl_site150]	9.08
TACTCCTCAATATTATGTACATATAATAGTTATAAA [XGTACX_site8551]	9.23
AGTATAAATAAATCATAAACATATATATATATATAT [GTGCAC_negctrl_site356]	9.2
AAAAAAAAAAAACACACACACATATATATATATATA [CACACA_site732]	9.75
AAAAAAAAGAAACACACACACATACACATAAATATA [CACACA_site3807]	10.1
ACATATAAAATGTATACACACAAATATTACAGAGAT [CACACA_site4920]	9.8
TATAACATAAAACACACACACATACATACACAAAAA [CACACA_site1804]	10.1
AAAATTTTTAGTTATACACACAACATAGAAAATATT [CACACA_site328]	9.47
ATATTATAGATATACACACACACATGCATGCACATA [CACACA_site6203]	10.1
TACACGCTAAAATACACACACACACCCACATATATA [CACACA_site4153]	10.2
GCTATAAATACAGACGCACACATATACATACAGATA [CACACA_site5778]	9.49
CTAGCAAATACATACACACACACACGGATACCTATA [CACACA_site7609]	10.2
GAAATAGAGAGACACACACACATATATTTATGTATT [CACACA_site7794]	9.93
TAAACAGACATATAAACACACATATAAACAGACATA [CACACA_site7214]	9.91
ATTAGTTTTATATATAGTACATATAATTTTGAAGGT [XGTACX_site7445]	9.2
TATGCAAGGAACCACACACACACACGGAAATGTATA [CACACA_site6490]	10.2
CTATTTCAGAAACACACACACACAAACAAACATATA [CACACA_site978]	9.93
AAAATAAAATAAAACACAAAAAAATAAAACAAAATA [CACACA_negctrl_site16]	9.8
CATATATATATATATACACACATATATATTTTCTTT [CACACA_site1457]	9.46
AAGAAAAACTAAAGAGTTCTGTTCATATCTCTTTGG [TGCATGCA_negctrl_site549]	8.99
